Broadly, the inhibition is the drop in the measured response relative to a control, in per cent.

SMILES strings stand for the structures. Several values for one entry are separate records, joined by “and”; a condition that tells them apart may be missing. Equal entries are not always repeated. Among all 360,000 compounds or so, about 340 (0.094%) were called active. This is one part of a sample in which actives are shown more often than they occur. Rule as the data show it: active = inhibition above about 40%; inconclusive = no clear call, values can overlap the other calls; inactive = below that. More than one record can exist for a structure, and the calls need not agree.

The test system of the assay is 7,8-diaminopelargonic acid synthase BioA (Mycobacterium tuberculosis). Description: M. tuberculosis BioA enzyme inhibitors, primary screen, biochemical, plate reader, single point, HTS (AID 602481). The conditions noted are these: purified M. tuberculosis BioA enzyme, at 9.99 µM, stronger effect = higher value.
As to `CO[C@@H](CN(C)S(=O)(=O)c1ccccc1)[C@@H](C)CN(Cc1ccccc1Cl)[C@H](C)CO`, the inhibition is -0.143% (inactive).

For `COCCN(C[C@H]1[C@H](c2ccccc2)[C@@H](CO)N1C(C)=O)C(=O)c1cccnc1`, the inhibition is 4.64% (inactive). Under `O=C(Cn1cc2c(n1)CCCCC2)NCCN1CCOCC1` stands 1.9% (inactive); under `C[C@@H]1CN([C@@H](C)CO)C(=O)c2cc(C#C[C@@H](C)O)cnc2O[C@H]1CN(C)CC1CCOCC1`, -0.205% (inactive). Then `C[C@H](CO)N1C[C@H](C)[C@@H](CN(C)C(=O)Nc2ccc3c(c2)OCO3)Oc2ccc(NS(=O)(=O)c3ccc(Cl)cc3)cc2C1=O`, with 0.544% (inactive); and `CCC(=O)N1C[C@@H](C)[C@@H](OC)CN(C)C(=O)c2ccc(NC(=O)C3CCCCC3)cc2OC[C@H]1C`, with -0.504% (inactive); and `C[C@@H]1CN([C@@H](C)CO)S(=O)(=O)c2ccc(-c3cncnc3)cc2O[C@@H]1CN(C)C(=O)C1CC1`, with -2.8% (inactive). Then `C[C@@H]1CN([C@H](C)CO)C(=O)Cc2cc(NS(=O)(=O)c3ccc(F)cc3)ccc2O[C@@H]1CN(C)S(=O)(=O)c1ccc(F)cc1`, with 4.14% (inactive).

`CCn1c(SCc2cccc(C(=O)O)c2)nnc1-c1ccc(Cl)cc1`: the inhibition was 1.6% (inactive). Turning to `CCCOc1ccc2c3c(c(=O)oc2c1OCCC)CCC3`, the inhibition is 49.3% (active). Then `Cc1ccc(S(=O)(=O)Nc2ccc3c(c2)CC(=O)N([C@@H](C)CO)C[C@H](C)[C@H](CN(C)Cc2ccc(C(=O)Nc4ccccc4N)cc2)O3)cc1`, with -1.91% (inactive); and `CC(C)n1cnc2c(NCc3ccccc3)cc(OCC3CCN(C)CC3)cc21`, with 5.28% (inactive). For the compound `C[C@@H]1CN([C@H](C)CO)C(=O)c2cc(NC(=O)Nc3ccc(F)cc3)ccc2O[C@@H]1CN(C)Cc1ccc(Cl)c(Cl)c1`, the inhibition is -0.852% (inactive).

Consider `COCCNC(=O)C[C@H]1CC[C@@H]2[C@H](COc3ccc(NC(=O)Nc4cccc(F)c4)cc3C(=O)N2C)O1`, for which the inhibition was 44.7% (active). Under `CCCc1cn(CC[C@@H]2CC[C@@H](NC(=O)CCN3CCCCC3)[C@H](CO)O2)nn1` stands -2.51% (inactive); under `C[C@@H]1CN([C@H](C)CO)C(=O)c2cc(NC(=O)NC3CCCCC3)ccc2O[C@@H](C)CCCCO[C@H]1CN(C)S(C)(=O)=O`, 1.27% (inactive).

Take `C[C@@H]1CCCCO[C@H](CN(C)C)[C@@H](C)CN([C@H](C)CO)C(=O)c2cc(N(C)C)ccc2O1`: the inhibition is -0.059% (inactive). Under `O=C(NCC[C@@H]1CC[C@H](NS(=O)(=O)c2cccc(F)c2)[C@H](CO)O1)c1cnccn1` stands 2.18% (inactive); under `O=C(CSc1nnc(-c2ccncc2)n1C1CCCCC1)Nc1ccccc1`, -0.812% (inactive); under `CC=Cc1ccc2n(c1=O)C[C@@H]1[C@@H](CO)[C@H](C(=O)N3CCc4ccccc4C3)N(C(=O)C3CCC3)[C@H]21` (mixture of isomers), 0.815% (inactive). Then `C[C@H](CO)N1C[C@H](C)[C@H](CN(C)CC2CCCC2)Oc2ncc(-c3ccc(F)cc3)cc2C1=O`, with -5.25% (inactive). With `C[C@H](CO)N1C[C@H](C)[C@H](CN(C)S(=O)(=O)c2ccc(C#N)cc2)Oc2ncc(-c3cccc(F)c3)cc2C1=O`, the inhibition is 4.36% (inactive). Then `O=C(C[C@@H]1C[C@@H]2c3cc(NC(=O)C4CCC4)ccc3O[C@@H]2[C@@H](CO)O1)NCc1ccccc1`, with -1.79% (inactive). Under `O=C(Cn1ncc2c3ccccc3n(Cc3ccccc3)c2c1=O)NCc1ccccn1` stands -3.36% (inactive); under `CCC(=O)Nc1ccc2c(c1)OC[C@@H](C)N(Cc1ccccn1)C[C@H](C)[C@@H](OC)CN(C)C2=O`, 0.9% (inactive); under `Cc1c(OC(C)C(=O)N[C@@H](Cc2ccccc2)C(=O)O)ccc2c3c(c(=O)oc12)CCCC3` (stereo not given in full), 0.433% (inactive). `CCC(=O)Nc1ccc2c(c1)C(=O)N(C)C[C@H](OC)[C@H](C)CN(C(=O)c1ccccn1)[C@@H](C)CO2`: the inhibition was -2.41% (inactive). Under `C[C@H]1CN([C@@H](C)CO)C(=O)CCCn2nncc2CO[C@H]1CN(C)Cc1cccc(C(=O)O)c1` stands -5.89% (inactive). Then `CN1[C@@H]2CN(C(=O)C3CCCCC3)c3ccccc3[C@@H]2[C@@H]1CO`, with 5.87% (inactive); and `C=CCOc1nc2c(c(=O)n(C)c(=O)n2C)n1Cc1ccc(Cl)cc1Cl`, with -1.57% (inactive). Under `COc1ccc(S(=O)(=O)N(C)C[C@H]2OCCCC[C@H](C)Oc3ccc(NS(=O)(=O)c4c(C)noc4C)cc3C(=O)N([C@@H](C)CO)C[C@@H]2C)cc1` stands -0.18% (inactive); under `CC(=NNC(=O)c1ccncc1)c1ccc(Cl)c(Cl)c1`, -0.685% (inactive).

For `COc1ccc(S(=O)(=O)N(C)C[C@@H]2OCCCC[C@H](C)Oc3ccc(NC(=O)Nc4ccccc4)cc3C(=O)N([C@H](C)CO)C[C@H]2C)cc1`, the inhibition is -0.37% (inactive). Then `CN1C(=O)c2cc(NC(=O)Nc3ccccc3F)ccc2OC[C@H]2O[C@@H](CC(=O)Nc3cccc(Cl)c3)CC[C@@H]21`, with 4.99% (inactive); and `C[C@@H]1CN([C@H](C)CO)C(=O)Cc2cc(NC(=O)CCCCCC(=O)Nc3ccccc3N)ccc2O[C@H]1CN(C)S(=O)(=O)c1ccc(F)cc1`, with 0.122% (inactive). `Cc1noc(C)c1S(=O)(=O)N(C)C[C@@H]1Oc2c(NS(=O)(=O)c3cn(C)cn3)cccc2C(=O)N([C@@H](C)CO)C[C@H]1C`: the inhibition is -0.608% (inactive). Under `CC(=O)CSc1nnc(CSc2ncccn2)n1C1CCCCC1` stands 43.5% (active). On to `CS(=O)(=O)N1[C@H](C(=O)NCc2ccncc2)[C@@H](CO)[C@@H]2Cn3c(ccc(C4=CCCCC4)c3=O)[C@@H]21`, for which the inhibition was 49% (active). Under `CC(C)Oc1ccc(CCc2n[nH]c(=S)n2Cc2ccccc2)cc1` stands 0.782% (inactive). Then `O=C(C[C@@H]1C=C[C@@H](NC(=O)c2ccccn2)[C@@H](CO)O1)NCc1cc(F)cc(F)c1`, with -2.07% (inactive); and `Cc1noc(C)c1S(=O)(=O)Nc1ccc2c(c1)C(=O)N([C@H](C)CO)C[C@H](C)[C@H](CN(C)C(=O)NC1CCCCC1)OCCCC[C@H](C)O2`, with -0.981% (inactive); and `O=C(C[C@@H]1C[C@H]2c3cc(NC(=O)CC4CC4)ccc3O[C@H]2[C@@H](CO)O1)NCc1ccc2c(c1)OCO2`, with -1.7% (inactive). Under `CO[C@H]1CN(C)C(=O)c2ccc(NC(C)=O)cc2OC[C@@H](C)NC[C@H]1C` stands -1.23% (inactive). `CN(C)CC(=O)Nc1ccc2c(c1)[C@@H]1C[C@H](CC(=O)NCC3CC3)O[C@@H](CO)[C@@H]1O2`: the inhibition is -1.45% (inactive).

Turning to `CC(=O)O[C@]1(C(C)=O)CC[C@H]2[C@@H]3C=C(C)C4=CC(=O)CC[C@]4(C)[C@H]3CC[C@@]21C`, the inhibition is 13.2% (inactive) and 51.3% (active). Under `C[C@]12CCC(=O)C=C1C=CC1C2CC[C@@]2(C)C1CC[C@@]21CCC(=O)O1` (stereo not given in full) stands 19.6% (inactive); under `CC(=O)OCC(=O)C1(O)CCC2C3CC(C)C4=CC(=O)CCC4(C)C3C(O)CC21C` (stereo not given), -0.825% (inactive); under `CC1CC(C)CN(C(=O)CSc2nnc(CSc3ncccn3)n2C)C1` (stereo not given), 0.828% (inactive). Under `C[C@H](CO)N1C[C@H](C)[C@H](CN(C)C(=O)Nc2ccc(F)cc2)OCCCC[C@H](C)Oc2ccc(NC(=O)CCC(F)(F)F)cc2C1=O` stands -0.385% (inactive). Then `O=C(C[C@H]1CC[C@H](NC(=O)c2ccc3c(c2)OCO3)[C@H](CO)O1)NCc1ccc(Oc2ccccc2)cc1`, with 2.15% (inactive); and `Cc1noc(C)c1NC(=O)Nc1cccc2c1O[C@H](CN(C)S(C)(=O)=O)[C@H](C)CN([C@H](C)CO)C2=O`, with 3.42% (inactive).

Take `O=S(=O)(N[C@@H]1CC[C@H](CCn2cc(-c3ccccc3F)nn2)O[C@H]1CO)c1ccc(F)cc1`: the inhibition was 1.57% (inactive). Regarding `C=CCn1c(SCC(=O)NCCCO)nc2sc3c(c2c1=O)CCC3`, the inhibition was 2.06% (inactive).

On to `C[C@H](O)C#Cc1ccc([C@@H]2[C@@H](CO)N3CCCCN(C(=O)c4ccc(F)cc4)C[C@H]23)cc1`, for which the inhibition was 8.06% (inactive).

Take `COc1ccc(S(=O)(=O)N(C)C[C@H]2Oc3c(NS(=O)(=O)c4ccc(F)cc4)cccc3C(=O)N([C@H](C)CO)C[C@H]2C)cc1`: the inhibition was -2.2% (inactive). Under `CN1c2ccc(C3=CCCCC3)cc2[C@@H]2[C@@H](CCN2S(=O)(=O)c2ccccc2F)[C@H]1CO` stands -2.02% (inactive); under `CC(=O)c1ccc(N2Cc3ccccc3C2)cc1`, 10.6% (inactive). Then `CCNC(=O)C[C@@H]1CC[C@H](NC(=O)C2CCC2)[C@@H](CO)O1`, with 0.933% (inactive); and `C=C(C)CSc1nc(N)c2c3c(sc2n1)CCC3`, with 54.5% (active). Under `COc1ccc(S(=O)(=O)N2C[C@@H](O)COC[C@H]3O[C@@H](CC(=O)NCCN4CCCCC4)CC[C@@H]32)cc1` stands -1.77% (inactive); under `CC(C)NC(=O)Nc1cccc2c1O[C@@H](CN(C)Cc1ccc(C(=O)O)cc1)[C@@H](C)CN([C@H](C)CO)C2=O`, -3.95% (inactive); under `O=C(Nc1ccc2c(c1)OCO2)N[C@H]1CC[C@H](CCNC(=O)C2CCC2)O[C@@H]1CO`, 5.56% (inactive). As for `CN1C(=O)c2cc(NC(=O)c3ccc(F)c(F)c3)ccc2OC[C@H]2O[C@@H](CC(=O)N3CCCCC3)CC[C@H]21`, the inhibition was 4.19% (inactive). Regarding `O=c1oc2c(CN3CCCCC3)c(O)ccc2c2c1CCCCC2`, the inhibition was 16.6% (inactive). On to `CO[C@H]1CN(C)C(=O)c2ccc(NS(C)(=O)=O)cc2OC[C@@H](C)N(Cc2ccccc2)C[C@@H]1C`, for which the inhibition is -2.35% (inactive).

(Values after PubChem BioAssay AID602481 (Broad Institute, 2012).)
